From PubChem BioAssay (NCI)
Several values for one entry are separate records, joined by “and”; a condition that tells them apart may be missing. Identical values can stand only once. About 83,000 compounds went through this panel and 20% of them were active in at least one assay; those are over-represented in the sample as a whole.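 For each line, cells grew in 96-well plates with the test compound present at a single concentration for 48 hours.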 Activity calls are given as the source filed them. The calls were made as follows: active = growth percent below 10; inactive = the rest.

These molecules were tested on MDA-MB-468 breast (assay: NCI-60 one-dose screen, 48 h (100 = growth as untreated, 0 = no growth, -100 = all killed)). Details: 10 µM unless noted.
`COc1ccc(-c2nc(SCCC(C)C)nc(N/N=C\c3cccc([N+](=O)[O-])c3)c2C#N)cc1` was tested, and the growth was 12.7% (inactive).
With `CN1CCN(CCCOc2ccc3nc(Nc4cc(Cl)cc(Cl)c4)ccc3c2)CC1` the growth was -74.4% (active).
For `O=C(NCOC(O)C(Cl)(Cl)Cl)NCOC(O)C(Cl)(Cl)Cl` (stereo not drawn), the growth was 106% (inactive).
With `CCN(CCNc1ccc(C)c2sc3cc(Cl)ccc3c(=O)c12)CC(C)O` (stereo not drawn) the growth was 62.2% (inactive).
For `CCS(=O)(=O)OCCO[C@H]1Cc2cc3ccc(=O)oc3cc2OC1(C)C`, the growth was 97.9% (inactive).
In the case of `COc1cccc(OC)c1-c1nnn(C)c1C(=S)N1CCN(c2ccc([N+](=O)[O-])cc2Cl)CC1`, the growth is reported as 89% (inactive).
For `CCN1C(=S)N(c2ccccc2)C2NC(=S)N(/N=C/C=C/c3ccccc3OC)C21` (stereo not drawn), the growth was 6.55% (active).
In the case of `O=S(=O)(NCCNc1nccc(-c2c(-c3ccc(F)c(O)c3)nc3sccn23)n1)c1ccccc1`, the growth is reported as 83.2% (inactive).
For `CCN=Cc1c(O)c(O)c(C(C)C)c2cc(C)c(-c3c(C)cc4c(C(C)C)c(O)c(O)c(C=NCC)c4c3O)c(O)c12`, the growth was 55.7% (inactive).
`c1ccc(-c2c(-c3ccccc3)[n+](Cc3ccc4ccccc4c3)c(-c3ccc(-c4nc5ccccc5s4)cc3)n2Cc2ccc3ccccc3c2)cc1` was tested, and the growth was -77.8% (active).
With `Cc1ccc(NC(=O)c2cc3ccccc3cc2O)c(C)c1` the growth was 87.6% (inactive).
`Nc1c(C(=O)Nc2cccc3c2OCCO3)sc2nc3c(cc12)CN(Cc1ccccc1)CC3` was tested, and the growth was 38.8% (inactive).
`CCCCOC1NC(=O)NC(=O)C1(F)C(=O)OCC` (stereo not drawn) was tested, and the growth was 93.8% (inactive) and 101% (inactive).
